{
  "source": "PubChem BioAssay AID743258",
  "about": "(The Scripps Research Institute Molecular Screening Center, 2014)",
  "note": "In all, about 3,300 compounds went through this assay and about 100 (3%) were called active. Cut-off read from the data, not from the text of the source: active = inhibition above about 9.5%; inactive = the rest. These entries were drawn from the full list.",
  "data": [
    {"molecular_target": "1-phosphatidylinositol 4,5-bisphosphate phosphodiesterase gamma-1 (Homo sapiens) (UniProt P19174)", "sequence (P19174 whole entry, looked up)": "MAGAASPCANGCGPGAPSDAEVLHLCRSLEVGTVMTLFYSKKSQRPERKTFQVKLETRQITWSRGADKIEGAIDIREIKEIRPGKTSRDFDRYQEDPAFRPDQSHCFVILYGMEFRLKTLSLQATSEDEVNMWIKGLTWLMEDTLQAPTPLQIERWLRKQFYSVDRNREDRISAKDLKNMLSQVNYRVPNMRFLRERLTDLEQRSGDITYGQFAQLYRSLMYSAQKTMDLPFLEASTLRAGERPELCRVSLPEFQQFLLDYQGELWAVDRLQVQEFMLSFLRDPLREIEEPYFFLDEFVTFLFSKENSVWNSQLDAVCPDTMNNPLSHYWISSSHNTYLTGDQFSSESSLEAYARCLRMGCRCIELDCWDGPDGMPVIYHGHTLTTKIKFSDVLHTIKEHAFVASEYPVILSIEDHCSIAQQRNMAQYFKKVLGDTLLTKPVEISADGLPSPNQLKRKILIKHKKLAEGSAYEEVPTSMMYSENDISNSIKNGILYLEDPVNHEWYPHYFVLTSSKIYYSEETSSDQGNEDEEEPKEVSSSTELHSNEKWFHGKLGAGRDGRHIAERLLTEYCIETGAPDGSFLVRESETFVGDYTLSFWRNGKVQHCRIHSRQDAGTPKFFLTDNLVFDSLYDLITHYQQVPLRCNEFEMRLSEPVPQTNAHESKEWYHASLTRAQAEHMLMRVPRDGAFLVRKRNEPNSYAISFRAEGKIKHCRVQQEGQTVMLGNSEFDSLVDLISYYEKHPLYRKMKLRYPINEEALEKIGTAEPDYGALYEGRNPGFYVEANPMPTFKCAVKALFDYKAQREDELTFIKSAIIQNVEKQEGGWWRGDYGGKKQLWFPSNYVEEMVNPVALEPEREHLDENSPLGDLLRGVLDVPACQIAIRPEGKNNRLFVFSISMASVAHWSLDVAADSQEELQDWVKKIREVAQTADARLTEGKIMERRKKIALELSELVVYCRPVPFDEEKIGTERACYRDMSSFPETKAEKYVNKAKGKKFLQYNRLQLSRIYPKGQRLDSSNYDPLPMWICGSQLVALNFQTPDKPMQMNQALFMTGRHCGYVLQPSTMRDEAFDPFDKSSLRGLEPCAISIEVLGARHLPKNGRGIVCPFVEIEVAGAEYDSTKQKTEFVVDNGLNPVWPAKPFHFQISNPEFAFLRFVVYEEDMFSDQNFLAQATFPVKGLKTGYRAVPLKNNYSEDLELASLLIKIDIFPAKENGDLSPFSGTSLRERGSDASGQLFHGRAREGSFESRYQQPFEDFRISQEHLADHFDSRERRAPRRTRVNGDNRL", "assay": "human PLCG1 activity blockade – biochemical, fluorescence, counter-screen for PLC-beta3 inhibitor project (AID 743258)", "settings": "purified PLC-gamma1, fluorogenic substrate, at 12.3 µM, hits give high values", "values": [
      {"smiles": "CN(CC(=O)NC1CCCCC1)S(=O)(=O)c1ccc(Br)s1", "inhibition": "-5.25% (inactive)"},
      {"smiles": "O=C(C1CCCO1)N1CCN(C(=S)Nc2cccc(Cl)c2)CC1", "note": "(stereo not drawn)", "inhibition": "-5.73% (inactive)"},
      {"smiles": "Cc1ccc(-c2cn(S(=O)(=O)c3cccc([N+](=O)[O-])c3)nc2N)cc1", "inhibition": "-5.96% (inactive)"},
      {"smiles": "C=CCn1c(SCn2nnc3ccccc3c2=O)nnc1-c1ccc(Cl)cc1", "inhibition": "-4% (inactive)"},
      {"smiles": "O=C(NCc1ccc(F)cc1F)[C@@H]1CCCN1C(=O)[C@@H]1CCCN1C(=O)c1cccc(Cl)c1", "inhibition": "-4.84% (inactive)"},
      {"smiles": "Cc1cc(NC(=O)CN2C(=O)NC(CC(C)C)C2=O)no1", "note": "(stereo not drawn)", "inhibition": "-4.65% (inactive)"},
      {"smiles": "Cc1ccc(Cn2ccc(NC(=O)C3C4CCC(C4)C3C(=O)O)n2)cc1", "note": "(stereo not drawn)", "inhibition": "6.33% (inactive)"},
      {"smiles": "CCC1S/C(=N/N=C/c2ccco2)NC1=O", "note": "(stereo not drawn)", "inhibition": "-2.12% (inactive)"},
      {"smiles": "CCc1c(C)n([O-])c2c([n+]1=O)CCCCC2", "inhibition": "-5.96% (inactive)"},
      {"smiles": "COc1ccc(/C=C2\\N=C3CCCN3C2=O)cc1", "inhibition": "-0.94% (inactive)"},
      {"smiles": "CC(C)(C)c1ccc(C(=O)Nc2cc(Cl)c(Br)cc2C(=O)O)cc1", "inhibition": "-7.48% (inactive)"},
      {"smiles": "Nc1nc(NCC(=O)O)nc(N2CCCCCC2)c1[N+](=O)[O-]", "inhibition": "0.65% (inactive)"},
      {"smiles": "O=c1ccc2c(-c3ccccc3S(=O)(=O)O)c3ccc(O)c(O)c3oc-2c1O", "inhibition": "26.6% (active)"},
      {"smiles": "CC(C)C(NC(=O)C1CCC(C(C)(C)C)CC1)C(=O)NCCCN1CCCCC1", "note": "(stereo not drawn)", "inhibition": "8.08% (inactive)"},
      {"smiles": "CC1(C)CC(=O)C=C(NC2CC(C)(C)NC(C)(C)C2)C1", "inhibition": "-0.48% (inactive)"},
      {"smiles": "Cc1ccc(S(=O)(=O)N2CCCCC2)cc1NC(=O)CCNC(=O)c1ccccc1", "inhibition": "-4.84% (inactive)"},
      {"smiles": "O=C(CSc1nnc(-c2ccncc2)n1C1CCCCC1)Nc1ccccc1", "inhibition": "-6.62% (inactive)"},
      {"smiles": "Cc1ccc(N2CC(C(=O)NCCS(=O)(=O)N3CCN(c4ccccc4)CC3)CC2=O)cc1", "note": "(stereo not drawn)", "inhibition": "-3.74% (inactive)"},
      {"smiles": "COc1ccc(NC(=O)c2ccc(OC)cc2)cc1", "inhibition": "-6.63% (inactive)"},
      {"smiles": "CCOc1cccc(-c2nnc3sc(COc4ccc(OC)cc4)nn23)c1", "inhibition": "-4.31% (inactive)"},
      {"smiles": "C[C@H](C(=O)N(C)c1ccccc1)[C@@H](O)c1ccc2ccccc2c1", "inhibition": "-5.46% (inactive)"},
      {"smiles": "Cc1cc(NC(=O)c2ccc(F)cc2)ccc1NC(=O)c1ccco1", "inhibition": "-0.11% (inactive)"},
      {"smiles": "Cc1cc(C)c(NC(=O)CN2CCOCCOCCOCCOCC2)c(C)c1", "inhibition": "-2.06% (inactive)"},
      {"smiles": "CC1CCN(S(=O)(=O)c2ccc(S(=O)(=O)NCc3ccco3)cc2)CC1", "inhibition": "0.59% (inactive)"},
      {"smiles": "O=C(Nc1ccc(Br)cc1)C1CCC(=O)N1Cc1ccccc1Cl", "note": "(stereo not drawn)", "inhibition": "-0.49% (inactive)"},
      {"smiles": "Cc1ccc(S(=O)(=O)Cn2nnnc2CN2CCN(Cc3ccc4c(c3)OCO4)CC2)cc1", "inhibition": "0.94% (inactive)"},
      {"smiles": "COc1ccc(/C(C)=N/N2CCOCC2)c(O)c1", "inhibition": "-16.2% (inactive)"},
      {"smiles": "CC(=O)C12CC(C)=C(C)CC1CC1C3CCC4=CC(=O)CCC4(C)C3CCC12C", "note": "(stereo not drawn)", "inhibition": "-1.14% (inactive)"},
      {"smiles": "CS(=O)(=O)N(Cc1ccc(Cl)cc1)c1ccc(C(=O)NCCSCc2ccco2)cc1", "inhibition": "0.35% (inactive)"},
      {"smiles": "Cc1nc(-c2ccc(F)cc2)c(CC(=O)N2CCN(S(=O)(=O)c3ccc(F)cc3)CC2)s1", "inhibition": "-5.79% (inactive)"},
      {"smiles": "C/C(CC(C)C)=N\\Oc1nc(C)cc(C)n1", "inhibition": "-8.49% (inactive)"},
      {"smiles": "O=C(CCNS(=O)(=O)c1ccc(Br)cc1)NCC1CCCO1", "note": "(stereo not drawn)", "inhibition": "-3.55% (inactive)"},
      {"smiles": "C=CCOc1ccccc1/C=N/NC(=O)Cc1ccccc1", "inhibition": "-8.16% (inactive)"},
      {"smiles": "CC(C)n1c(CN2CCN(Cc3ccccc3)CC2)nc2ccccc21", "inhibition": "-8.55% (inactive)"},
      {"smiles": "COc1ccc([N+](=O)[O-])cc1N(CC(O)Cn1nnc2ccccc21)S(=O)(=O)c1ccc(C)cc1", "note": "(stereo not drawn)", "inhibition": "-0.66% (inactive)"},
      {"smiles": "CCn1c(SCC(C)=O)nc2sc3c(c2c1=O)CCCC3", "inhibition": "-3.1% (inactive)"},
      {"smiles": "COC(=O)N(C)C[C@@H]1OCc2cnnn2CCCC(=O)N([C@@H](C)CO)C[C@@H]1C", "inhibition": "-7.63% (inactive)"},
      {"smiles": "Cc1cccc(NC(=O)c2ccc3c(=O)n(CC4CCCO4)c(=S)[nH]c3c2)c1", "note": "(stereo not drawn)", "inhibition": "-0.76% (inactive)"},
      {"smiles": "O=C(NCCCN1CCCCC1)C1CC(=O)N(CCc2ccccc2)C1", "note": "(stereo not drawn)", "inhibition": "0.03% (inactive)"},
      {"smiles": "COC(=O)CN1C(=O)C(O)=C(C(C)=O)C1c1ccc([N+](=O)[O-])cc1", "note": "(stereo not drawn)", "inhibition": "-0.28% (inactive)"},
      {"smiles": "COc1ccccc1CCNC(=O)CN1C(=O)NC2(CCCC2)C1=O", "inhibition": "5.92% (inactive)"},
      {"smiles": "CC(C)Cn1cnc2c1c(=O)n(CC(O)c1ccccc1)c(=O)n2CC(C)C", "note": "(stereo not drawn)", "inhibition": "-3.61% (inactive)"},
      {"smiles": "CCOC(=O)[C@]12CCCC=C1N(CCCOC)C(=O)[C@@H]2CC(=O)N1CCOCC1", "inhibition": "-3.38% (inactive)"},
      {"smiles": "CCOc1ccccc1NC(=O)c1cccnc1", "inhibition": "-8.44% (inactive)"},
      {"smiles": "NC1=CC(=O)C(=O)c2cccnc21", "inhibition": "0.29% (inactive)"},
      {"smiles": "CCC[C@H]1CCCC/C=C\\CCCC(=O)OCCN1C(=O)OC(C)(C)C", "inhibition": "1.42% (inactive)"},
      {"smiles": "CCc1ccc(-c2nc(SCC(=O)NC3CCCC3)n[nH]2)cc1", "inhibition": "-6.5% (inactive)"},
      {"smiles": "C=CC1=C(C(=O)O)N2C(=O)[C@@H](NC(=O)/C(=N\\OCC(=O)O)c3csc(N)n3)[C@H]2SC1", "inhibition": "88.6% (active)"},
      {"smiles": "O=S1(=O)c2ccc(Br)cc2OC[C@H](Cc2ccccc2)N1Cc1cn(Cc2ccccc2)nn1", "inhibition": "1.8% (inactive)"},
      {"smiles": "C=CCN(c1ccc(Cl)cc1)S(=O)(=O)c1cccc(C(=O)OCC(=O)N(C)C)c1", "inhibition": "-6.25% (inactive)"},
      {"smiles": "O=C(C(c1ccccc1)c1ccccc1)N1CCN(CC(O)COc2ccccc2)CC1", "note": "(stereo not drawn)", "inhibition": "0.93% (inactive)"},
      {"smiles": "CC(=O)C1=C(O)C(=O)N(c2cccnc2)C1c1ccc([N+](=O)[O-])cc1", "note": "(stereo not drawn)", "inhibition": "-4.99% (inactive)"},
      {"smiles": "COC(=O)NC1(C(F)(F)F)NC(=O)N(C2CCCCC2)C1=O", "note": "(stereo not drawn)", "inhibition": "-2.81% (inactive)"},
      {"smiles": "O=C(NCc1cccnc1)c1cc(C2CCCCN2C(=O)CCc2ccccc2)on1", "note": "(stereo not drawn)", "inhibition": "-6.35% (inactive)"},
      {"smiles": "O=C(O)c1ccc(Cn2c(=S)[nH]c3cc(Cl)ccc3c2=O)cc1", "inhibition": "-7.72% (inactive)"},
      {"smiles": "CC1Oc2ccccc2N(Cc2cccnc2)C1=O", "note": "(stereo not drawn)", "inhibition": "-5.05% (inactive)"},
      {"smiles": "CN(C)/C=C(/C(=O)c1ccc(Cl)cc1)S(=O)(=O)c1ccccc1", "inhibition": "-4.31% (inactive)"},
      {"smiles": "CNC(=O)n1ccc(C(=O)N2CCCCC2)n1", "inhibition": "-7.1% (inactive)"}
    ]}
  ]
}
